This note sets out measurements from the supplement of paper PMC11219838.

Common to all, as to details: 60 µM; 5 days; temperature: 20 °C
In experiment [1] the test system is Meloidogyne hapla J2. The experiment in a line: proportion of mobile M. hapla J2 relative to DMSO control (fraction of DMSO control); higher = more viable, less nematicidal, active = 0.7 or less. A digest of the protocol: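 Sealed 96-well plates, each well holding around 25 M. hapla J2 in distilled water with compound pinned to 60 µM final (0.6% v/v DMSO), were shaken at 200 rpm for 5 days at 20 °C. Then 2 µL of 1 M NaOH was added to each well. Microscope-scored mobility was normalised to the mean of DMSO-only wells from the same plate. Eight such wells were on each plate, and the two biological replicates were averaged.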

Experiment [2] concerns Caenorhabditis elegans dauer (daf-2(e1370)). The experiment in a line: proportion of mobile C. elegans dauer larvae relative to DMSO control (fraction of DMSO control); higher = more viable, less nematicidal, active = 0.63 or less; extreme values may be limits of the assay. A digest of the protocol:
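The proportion of mobile worms, relative to DMSO wells, was scored by dissection microscope and averaged over two biological replicates. Worms were C. elegans dauers, about 20 per well in liquid NGM in 96-well plates, generated from synchronized larvae on MYOB plates with E. coli OP50 at 25 °C for 48 h. They were treated with compound pinned to 60 µM final (0.6% v/v DMSO) and kept in sealed plates shaken at 200 rpm for 5 days at 20 °C.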

In experiment [3] the test system is Ditylenchus dipsaci. The experiment in a line: proportion of mobile D. dipsaci (mixed stage) relative to DMSO control (fraction of DMSO control); higher = more viable, less nematicidal, active = 0.86 or less; extreme values may be limits of the assay. A digest of the protocol:
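Mobility, expressed relative to DMSO controls, is the mean of two biological replicates. The test organisms were D. dipsaci grown on pea plants in Gamborg B-5 agar and extracted into water by filter funnel, with about 20 added per well of a 96-well plate in distilled water. Compound was pinned to 60 µM final (0.6% v/v DMSO), plates were sealed and shaken at 200 rpm for 5 days at 20 °C, and mobile worms were scored under a microscope once 2 µL 1 M NaOH had been added.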

Molecules are shown by their SMILES. Values without a mark were called inactive.

As for `Cc1cc(C)c(C)c(OCc2nc(-c3cccnc3)no2)c1`, the “proportion of mobile M. hapla J2” value in experiment [1] is 0.58 (active). Also, in experiment [2], the “proportion of mobile C. elegans dauer larvae” value is 1. Further, the “proportion of mobile D. dipsaci” value in experiment [3] was 1.

With `COc1ccccc1-c1nc(-c2cccc(Br)c2)no1`, the “proportion of mobile M. hapla J2” value in experiment [1] is 1.04. The “proportion of mobile C. elegans dauer larvae” value in experiment [2] was 1. Besides, the “proportion of mobile D. dipsaci” value in experiment [3] is 1.

`Clc1ccc(OCc2ccccc2)c(-c2nc(-c3cccnc3)no2)c1`: the “proportion of mobile M. hapla J2” value in experiment [1] was 1.01. For the same molecule, the “proportion of mobile C. elegans dauer larvae” value in experiment [2] was 1. Moreover, the “proportion of mobile D. dipsaci” value in experiment [3] is 0.917.

With `CC(=O)c1c(C)cc(C)c(CSc2nnc(-c3ccco3)o2)c1C`, in experiment [1], the “proportion of mobile M. hapla J2” value was 0.906. Also, the “proportion of mobile C. elegans dauer larvae” value in experiment [2] is 1. Further, the “proportion of mobile D. dipsaci” value in experiment [3] is 1.

For the molecule `COc1ccc(-c2noc(-c3ccc(C)c(C)c3)n2)cc1`, the “proportion of mobile M. hapla J2” value in experiment [1] is 0.807. Also, the “proportion of mobile C. elegans dauer larvae” value in experiment [2] is 1. For the same molecule, the “proportion of mobile D. dipsaci” value in experiment [3] is 1.

For `Cc1cc(OCc2nc(-c3cccnc3)no2)c(C)cc1Br`, in experiment [1], the “proportion of mobile M. hapla J2” value was 0.771. For the same molecule, the “proportion of mobile C. elegans dauer larvae” value in experiment [2] was 1. Further, the “proportion of mobile D. dipsaci” value in experiment [3] was 1.

For the molecule `O=C(CSc1nnc(-c2cccc(Br)c2)o1)c1ccccc1`, the “proportion of mobile M. hapla J2” value in experiment [1] was 1.02. Moreover, in experiment [2], the “proportion of mobile C. elegans dauer larvae” value is 1. The “proportion of mobile D. dipsaci” value in experiment [3] was 0.714 (active).

On to `CCOc1ccccc1-c1nnc(SCc2ccccc2)o1`, for which the “proportion of mobile M. hapla J2” value in experiment [1] was 0.891. Further, the “proportion of mobile C. elegans dauer larvae” value in experiment [2] was 1. In experiment [3], the “proportion of mobile D. dipsaci” value is 1.

Regarding `Cc1cc(OCc2nc(-c3ccccc3)no2)cc(C)c1Cl`, in experiment [1], the “proportion of mobile M. hapla J2” value was 1.05. For the same molecule, the “proportion of mobile C. elegans dauer larvae” value in experiment [2] is 1. For the same molecule, the “proportion of mobile D. dipsaci” value in experiment [3] is 1.

Take `COc1ccc(NC(=O)c2ccccc2-c2nc(-c3ccccc3C)no2)cc1`: the “proportion of mobile M. hapla J2” value in experiment [1] was 0.81. Also, the “proportion of mobile C. elegans dauer larvae” value in experiment [2] is 1. The “proportion of mobile D. dipsaci” value in experiment [3] was 1.

As for `COc1ccc(-c2noc(-c3cccc(F)c3)n2)cc1`, the “proportion of mobile M. hapla J2” value in experiment [1] is 1. For the same molecule, the “proportion of mobile C. elegans dauer larvae” value in experiment [2] is 1. Also, the “proportion of mobile D. dipsaci” value in experiment [3] was 1.

Consider `Cc1cnnn1-c1ccc(-c2nc(-c3ccc(Cl)cc3)no2)cc1`, for which the “proportion of mobile M. hapla J2” value in experiment [1] is 0.963. Also, the “proportion of mobile C. elegans dauer larvae” value in experiment [2] is 1. Also, the “proportion of mobile D. dipsaci” value in experiment [3] is 1.
